# Results as given in PubChem BioAssay (NCATS).
# Values joined by “and” are separate entries in the source; they are usually repeats but may differ in a detail not shown here. Equal entries are not always repeated. Active and inactive are the calls of the source. A call without a number means that no potency is given here. Calls follow the shape of the dose curve; as a rule, active = well fitted cell-killing curve with a large enough effect; inconclusive = small, poorly fitted or top-dose-only effect, or effect the other way; inactive = flat fitted curve, though single readings scatter.
# Assay: MultiTox-Fluor Cytotoxicity Assay - LYMP1-003 - Dead Cells (AID 961);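 also: cells exposed to compound for 16 h at 37 °C; nearly all actives have a fitted effect of over 70% in size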
# Conditions: LYMP1-003 lymphoblastoid cells, dead-cell protease fluorescence; series mostly up to 92.2 µM
# In short: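 Human lymphoblastoid LYMP1-003 cells (2500/well) were treated with compounds for 16 hr at 37 C in complete medium. Dead-cell protease release was read by bis-AAF-R110 fluorescence (Ex/Em 485/520). AC50 came from Hill fits, normalized to DMSO and 15 uM tetraoctylammonium bromide.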
# Potency is read from the fitted curve at half-maximal effect.
row,SMILES,Potency
1,CCCN(CCC)C(=O)SCC,inactive
2,COc1ccc2nc(N)sc2c1,inactive
3,ClCCCl,inactive
4,CCC(O)OC(O)CC (stereo unspecified),inactive
5,C=Cc1ccccc1Cl,inactive
6,c1ccc2c(c1)c1cccc3ccc4cccc2c4c31,inactive
7,Cc1cccc([N+](=O)[O-])c1C,inactive
8,CCCCCCCCO,inactive
9,CC(C)=CCCC(C)CCO (stereo unspecified),inactive
10,O=[N+]([O-])c1cccc(Cl)c1Cl,inactive
11,CCO[Si](CCCN)(OCC)OCC,inactive
12,Clc1cc(Cl)c(Cl)cc1Cl,inactive
13,CCO,inactive
14,C=CC(=O)OCCOCCOCCOCCOC(=O)C=C,20 µM (active) and 25.1 µM (active)
15,Clc1cc(Cl)c(Cl)c(Cl)c1Cl,inactive
16,CCCCC(CC)CN (stereo unspecified),inactive
17,O=NO,inactive
18,c1ccc2c(c1)[nH]c1ccccc12,inactive
19,OCCNCCO,inactive
20,Nc1ccc(Cl)cc1Cl,inactive
21,CCC(C)c1ccccc1O (stereo unspecified),inactive
22,CC1=CC(C)(C)Nc2ccccc21,inactive
23,CN(C)C=O,inactive
24,Cc1ccc(N)c([N+](=O)[O-])c1,inactive
25,CCCCOCCO,inactive
26,CC(=O)OC/C=C(\C)CCC=C(C)C,inactive
